The panel holds about 83,000 compounds, 20% with a hit somewhere; the sample as a whole holds those more often.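 Cells were grown in 96-well plates and exposed to the test compound at a single concentration for 48 hours; results are reported as percent growth, with values below 10 considered active.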 Unmarked numbers belong to inactive results. Activity calls are given as the source filed them.

Common to all, as to assay: NCI-60 one-dose screen, 48 h (100 = growth as untreated, 0 = no growth, -100 = all killed)
The test system of one assay is SR leukemia. To be noted: 10 µM unless noted.
The next assay deals with RPMI-8226 leukemia. As to conditions: 10 µM.
A further assay concerns OVCAR-8 ovarian. To be noted: 10 µM unless noted.
In the next assay the test system is OVCAR-5 ovarian. As to conditions: 10 µM unless noted.
Another assay concerns OVCAR-4 ovarian. As to conditions: 10 µM unless noted.
The test system of the next assay is SK-OV-3 ovarian. To be noted: 10 µM.
The subject of another assay is IGROV1 ovarian. As to conditions: 10 µM unless noted.
The test system of the next assay is OVCAR-3 ovarian. To be noted: 10 µM unless noted.
A further assay relates to HS 578T breast. As to conditions: 10 µM unless noted.
For the next assay, the system named is NCI/ADR-RES ovarian. To be noted: 10 µM unless noted.

Consider `Cc1cc(=O)oc2c1ccc1oc(C(=O)c3ccccc3)c(C)c12`, for which the growth in the assay with SR leukemia was 60.3%; in the assay with RPMI-8226 leukemia it was 69.5%; with OVCAR-8 ovarian it was 76.2%; with OVCAR-5 ovarian, 104%; in the assay on OVCAR-4 ovarian, 66.8%; in the assay with SK-OV-3 ovarian it was 109%. The growth in the assay on IGROV1 ovarian was 102%; with OVCAR-3 ovarian, 85.6%; in the assay with HS 578T breast, 103%; in the assay with NCI/ADR-RES ovarian it was 83.3%.

As to `O=S(=O)(OCCO)c1ccccc1`, the growth is 100% in the assay with SR leukemia; 103% in the assay with RPMI-8226 leukemia; 90.6% in the assay on OVCAR-8 ovarian; 92% in the assay on OVCAR-5 ovarian; 109% in the assay with OVCAR-4 ovarian; 109% in the assay on SK-OV-3 ovarian. Besides, the growth in the assay on IGROV1 ovarian is 113%; in the assay with OVCAR-3 ovarian it was 112%; in the assay on HS 578T breast it was 108%; in the assay on NCI/ADR-RES ovarian, 102%.

With `CCCCC(CCCC)(S(=O)(=O)CC)S(=O)(=O)CC`, the growth was 92.3% with SR leukemia; 90.8% with RPMI-8226 leukemia; 102% in the assay with OVCAR-8 ovarian; 103% with OVCAR-5 ovarian; 110% in the assay with OVCAR-4 ovarian; 105% with SK-OV-3 ovarian. In addition, the growth in the assay on IGROV1 ovarian is 104%; in the assay on OVCAR-3 ovarian, 105%; in the assay with HS 578T breast, 104%; in the assay with NCI/ADR-RES ovarian it was 102%.

`Cc1nc(NN)c([N+](=O)[O-])c(NN)n1`: the growth with SR leukemia is 73.5%; in the assay with RPMI-8226 leukemia it was 82.5%; in the assay with OVCAR-8 ovarian, 102%; with OVCAR-5 ovarian it was 92.8%; in the assay with OVCAR-4 ovarian it was 114%; with SK-OV-3 ovarian, 121%. Also, the growth in the assay on IGROV1 ovarian was 108%; in the assay on OVCAR-3 ovarian, 99.9%; in the assay on HS 578T breast, 139%; in the assay with NCI/ADR-RES ovarian, 119%.

For the compound `C(=C\c1ccccc1)/CN1CCN(C(c2ccccc2)c2ccccc2)CC1`, the growth is 76.4% with SR leukemia; 77.1% in the assay with RPMI-8226 leukemia; 85.7% in the assay on OVCAR-8 ovarian; 101% in the assay with OVCAR-5 ovarian; 87.1% in the assay with OVCAR-4 ovarian; 108% in the assay on SK-OV-3 ovarian. Moreover, the growth in the assay with IGROV1 ovarian was 122%; in the assay with OVCAR-3 ovarian it was 114%; in the assay with HS 578T breast, 93.4%; in the assay with NCI/ADR-RES ovarian, 81.7%.

In the case of `Cc1nc2cc(Nc3nc(Nc4ccc(F)cc4)nc(-c4cccs4)n3)ccc2n1Cc1ccccc1`, the growth was 18% with SR leukemia; -0.339% (active) in the assay on RPMI-8226 leukemia; 37% in the assay on OVCAR-8 ovarian; 92% in the assay with OVCAR-5 ovarian; 51% with OVCAR-4 ovarian; 95.1% with SK-OV-3 ovarian. Further, the growth in the assay on IGROV1 ovarian is 48.3%; with OVCAR-3 ovarian it was 66.7%; in the assay on HS 578T breast, 50.3%; in the assay with NCI/ADR-RES ovarian, 57.3%.

As for `O=C1C(Cl)=C(NCCCN2CCOCC2)C(=O)c2ccccc21`, the growth in the assay on SR leukemia is 39.2%; in the assay on RPMI-8226 leukemia, 78.3%; with OVCAR-8 ovarian, 96.1%; with OVCAR-5 ovarian, 111%; in the assay on OVCAR-4 ovarian it was 77.1%; with SK-OV-3 ovarian it was 102%. Moreover, the growth is 56.4% with IGROV1 ovarian, 96.4% in the assay with OVCAR-3 ovarian, 99.7% with HS 578T breast and 99.1% in the assay on NCI/ADR-RES ovarian.

As to `COc1cc2nc(SCc3cc(OC)c(OC)c(OC)c3)n(-c3ccccc3OC)c(=O)c2cc1OC`, the growth in the assay with SR leukemia is 23.8%; in the assay on RPMI-8226 leukemia, 71.2%; in the assay on OVCAR-8 ovarian, 84.6%; in the assay on OVCAR-5 ovarian, 89%; with OVCAR-4 ovarian it was 83.1%; in the assay on SK-OV-3 ovarian, 98.2%. In addition, the growth in the assay with IGROV1 ovarian was 83.1%; with OVCAR-3 ovarian, 48.2%; in the assay with HS 578T breast, 60.8%; with NCI/ADR-RES ovarian it was 62.9%.

For `COc1cccc(C2C3=C(COC3=O)N(CCO)c3cc4c(cc32)CCC4)c1` (stereo not given), the growth with SR leukemia was 29.4%; with RPMI-8226 leukemia, 28.1%; in the assay on OVCAR-8 ovarian it was 20.9%; in the assay on OVCAR-5 ovarian, 32.9%; in the assay with OVCAR-4 ovarian it was 10.3%; with SK-OV-3 ovarian, 20.9%. Moreover, the growth was 8.37% (active) in the assay on IGROV1 ovarian, -46% (active) in the assay with OVCAR-3 ovarian, 2.16% (active) in the assay on HS 578T breast and -43.2% (active) with NCI/ADR-RES ovarian.

On to `Cc1ccc(S(=O)(=O)N2CCc3ccc(O)c4c3C2Cc2ccc3c(c2-4)OCO3)cc1` (stereo not given), for which the growth in the assay on SR leukemia was 14.8%; with RPMI-8226 leukemia, 27.4%; in the assay on OVCAR-8 ovarian, 31.1%; in the assay with OVCAR-5 ovarian, 45.8%; in the assay with OVCAR-4 ovarian, 45.6%; with SK-OV-3 ovarian it was 7.28% (active). Further, the growth was 41.6% in the assay on IGROV1 ovarian, -47.7% (active) with OVCAR-3 ovarian, 47.5% in the assay on HS 578T breast and 9.54% (active) with NCI/ADR-RES ovarian.

As for `Clc1ccc(C2=NN(c3ccccc3)[C@H](c3cn(-c4ccccc4)nc3-c3ccccc3)C2)cc1`, the growth in the assay with SR leukemia is 118%; in the assay with RPMI-8226 leukemia, 112%; in the assay on OVCAR-8 ovarian, 106%; in the assay on OVCAR-5 ovarian it was 97.8%; in the assay with OVCAR-4 ovarian it was 105%; in the assay with SK-OV-3 ovarian, 107%. For the same compound, the growth with IGROV1 ovarian is 104%; with OVCAR-3 ovarian it was 113%; with HS 578T breast, 131%; with NCI/ADR-RES ovarian, 105%.

As for `COc1ccc(CSc2nc3cc(OC)c(OC)cc3c(=O)n2-c2ccc(Cl)cc2)cc1`, the growth with SR leukemia was 102%; with RPMI-8226 leukemia, 90.8%; with OVCAR-8 ovarian, 98.7%; in the assay with OVCAR-5 ovarian, 94.2%; with OVCAR-4 ovarian, 103%; with SK-OV-3 ovarian it was 105%. Besides, the growth is 104% in the assay with IGROV1 ovarian, 103% in the assay with OVCAR-3 ovarian, 97.1% in the assay on HS 578T breast and 101% with NCI/ADR-RES ovarian.

Turning to `ONc1nc(NO)c2[nH]cnc2n1`, the growth with SR leukemia is 21.3%; in the assay on RPMI-8226 leukemia it was 45.1%; with OVCAR-8 ovarian, 58.3%; with OVCAR-5 ovarian, 89.5%; in the assay on OVCAR-4 ovarian, 84.7%; in the assay on SK-OV-3 ovarian, 97.1%. Besides, the growth is 86.9% in the assay on IGROV1 ovarian, 87.8% in the assay on OVCAR-3 ovarian, 108% in the assay on HS 578T breast and 74.7% with NCI/ADR-RES ovarian.

Consider `CNc1ccc(Br)cc1-c1n[nH]c(=O)[nH]c1=O`, for which the growth was 103% with SR leukemia; 104% with RPMI-8226 leukemia; 100% with OVCAR-8 ovarian; 98.3% in the assay on OVCAR-5 ovarian; 90.9% in the assay on OVCAR-4 ovarian; 102% in the assay on SK-OV-3 ovarian. The growth with IGROV1 ovarian was 106%; in the assay with OVCAR-3 ovarian, 116%; with HS 578T breast, 84.1%; in the assay with NCI/ADR-RES ovarian, 105%.

As for `O=C1NC(=O)C2(CCCC2C(=O)O)N1` (stereo not given), the growth in the assay with SR leukemia is 90.4%; in the assay on RPMI-8226 leukemia, 103%; in the assay with OVCAR-8 ovarian, 100%; in the assay with OVCAR-5 ovarian it was 110%; in the assay on OVCAR-4 ovarian, 99.4%; with SK-OV-3 ovarian it was 119%. Also, the growth in the assay on IGROV1 ovarian was 131%; in the assay with OVCAR-3 ovarian, 120%; in the assay on HS 578T breast, 115%; with NCI/ADR-RES ovarian, 100%.

On to `O=[N+]([O-])c1cc2c(cc1Br)-c1ccccc1C2`, for which the growth is 82.7% in the assay with SR leukemia; 80.7% in the assay on RPMI-8226 leukemia; 97.3% with OVCAR-8 ovarian; 124% with OVCAR-5 ovarian; 48.5% in the assay with OVCAR-4 ovarian; 90% with SK-OV-3 ovarian. Moreover, the growth with IGROV1 ovarian is 87.1%; in the assay with OVCAR-3 ovarian, 102%; in the assay with HS 578T breast it was 94%; in the assay on NCI/ADR-RES ovarian, 81.6%.

`CCCCCn1c(=N)n(CC(O)COc2cccc(C)c2)c2ccccc21` (stereo not given): the growth was 2.12% (active) with SR leukemia; -10.8% (active) in the assay on RPMI-8226 leukemia; 20.9% in the assay on OVCAR-8 ovarian; 61.7% in the assay with OVCAR-5 ovarian; 6.79% (active) with OVCAR-4 ovarian; 13.1% in the assay on SK-OV-3 ovarian. In addition, the growth was 28.1% in the assay on IGROV1 ovarian, 7.4% (active) in the assay with OVCAR-3 ovarian, -0.161% (active) in the assay with HS 578T breast and 3.77% (active) in the assay on NCI/ADR-RES ovarian.

Turning to `COc1cc(C2C3=C(COC3=O)N(CCO)c3cc4c(cc32)OCO4)cc(OC)c1O` (stereo not given), the growth was 21.5% in the assay with SR leukemia; 21.8% with RPMI-8226 leukemia; 42.8% with OVCAR-8 ovarian; 72% with OVCAR-5 ovarian; 48.3% in the assay with OVCAR-4 ovarian; 31.8% with SK-OV-3 ovarian. The growth in the assay with IGROV1 ovarian was 36%; in the assay with OVCAR-3 ovarian, -25.9% (active); with HS 578T breast it was 3.31% (active); with NCI/ADR-RES ovarian it was 73.3%.

The values above are taken from PubChem BioAssay (NCI).
